Results reported in PubChem BioAssay (Tox21).
“And” between values parts separate entries of the source, which are not always exact repeats. Equal values may be shown once. Records with an inconclusive call do not appear. A call without a number means that no potency is given here. Some structures have more than one record in an assay (separate samples or runs), and their calls can disagree. The source made the active and inactive calls. Calls come from the whole dose curve; as a rule, active = well fitted cell-killing curve with a large enough effect in the repeat runs; inconclusive = weak or mixed curves; inactive = no such curve, though single readings can be large or run the other way.

test: qHTS assay to identify small molecule antagonists of the peroxisome proliferator-activated receptor delta (PPARd) signaling pathway - cell viability counter screen (AID 743213); settings: PPARd-bla HEK293H viability, CellTiter-Glo luminescence, 17 h; series mostly up to 62 µM; note: nearly all actives have a fitted effect of over 50% in size
Method in brief: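 HEK293H PPARd UAS-bla cells, 5 h pre-incubation, compound + L165041 300 nM final, 17 h 37 C; B/G FRET substrate 2 h RT; then CellTiter-Glo 30 min RT, luminescence.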
Potency is the fitted concentration of half-maximal effect.

Compound	Potency
CCCCCCCCCC(=O)O	inactive
NS(=O)(=O)c1cc2c(cc1Cl)NC=NS2(=O)=O	inactive
CC(C)Cc1ccccc1	inactive
Clc1cc(Cl)c(Cl)cc1Cl	inactive
CCCCC(CC)COC(C)=O (centres undefined)	inactive
NCCNCCNCCNCCN	inactive
CCOC(=O)C1OC1c1ccccc1 (centres undefined)	inactive
CC1COc2ccccc2N1C(=O)C(Cl)Cl (centres undefined)	inactive
CCCCCCCCC	inactive
Cc1cc(O)cc(C)c1Cl	inactive
CC1=C(/C=C/C(C)=C/C=C/C(C)=C/CO)C(C)(C)CCC1	inactive
CC1(C)O[C@@H]2C[C@H]3[C@@H]4C[C@H](F)C5=CC(=O)CC[C@]5(C)[C@H]4[C@@H](O)C[C@]3(C)[C@]2(C(=O)CO)O1	inactive
Nc1nc2ncc(CNc3ccc(C(=O)N[C@@H](CCC(=O)O)C(=O)O)cc3)nc2c(=O)[nH]1	inactive
ClC1=C(Cl)C(Cl)(Cl)C(Cl)=C1Cl	inactive
CS(=O)(=O)c1ccc([C@@H](O)[C@@H](CO)NC(=O)C(Cl)Cl)cc1	inactive
OC1CCCC1	inactive
CC(C)(N=C=O)c1cccc(C(C)(C)N=C=O)c1	inactive
OCCOCCOCCOCCO	inactive
C=C1C2CCC(C2)C1(C)C (centres undefined)	inactive
O=S(=O)(Oc1ccc(Cl)cc1Cl)c1ccccc1	inactive

Compound	Potency
C[C@@H]1O[C@@H](OC[C@H]2O[C@@H](Oc3c(-c4ccc(O)c(O)c4)oc4cc(O)cc(O)c4c3=O)[C@H](O)[C@@H](O)[C@@H]2O)[C@H](O)[C@H](O)[C@H]1O	inactive
Cn1c([N+](=O)[O-])cnc1COC(N)=O	inactive
CC(C)(C)C1CCC(O)CC1 (centres undefined)	inactive
C=C1CC[C@H](O)CC1=C/C=C1\CCC[C@]2(C)[C@@H]([C@H](C)/C=C/[C@H](C)C(C)C)CC[C@@H]12	inactive
CC1=C(CC(=O)O)c2cc(F)ccc2/C1=C\c1ccc(S(C)=O)cc1 (centres undefined)	inactive
CCOC(=O)/C=C\C(=O)OCC	inactive
CCCCC(CC)C(=O)OCCOCCOCCOC(=O)C(CC)CCCC (centres undefined)	inactive
O=[N+]([O-])C(CO)(CO)CO	inactive
CC1CC(OC(=O)c2ccccc2O)CC(C)(C)C1 (centres undefined)	inactive
CCCCC(CC)COC(=O)/C=C\C(=O)OCC(CC)CCCC (centres undefined)	inactive
Oc1c(Cl)cc(Cl)c(Cl)c1Cl	inactive
CCCCCCCCCCCCN	inactive and 49 µM (active)
C=C(C)C(=O)OCCC[Si](OC)(OC)OC	inactive
COC(=O)c1ccccc1O	inactive
Cc1ccc(C)c(C)c1	inactive
C=C(C)C(=O)OCCCCCCCCCCCC	inactive
Nc1cc(-c2ccncc2)c[nH]c1=O	inactive
O=C1CCCCC1	inactive
CCc1ccc(O)cc1	inactive
